High-throughput results: PubChem BioAssay, National Center for Advancing Translational Sciences (NCATS)
Shown are actives, neighbours in structure and some others; about 7.9% of the full set was active somewhere.
HT1080-NT tox = kills 2HG-producing HT-1080-NT fibrosarcoma cells. hit rate 1.6% among 360,000. Potency, µM (titrated, usually from 46.1 µM), inactives show at the highest dose activity, negative = less viability, usual class: cytotoxic. HT-1080-NT fibrosarcoma viability, CellTiter-Glo ATP luminescence, 48 h. AID 686970;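 further: NT is the 2HG producing partner of a matched IDH1 knockdown line; 0% = DMSO-treated cells and -100% = media-only wells without cells; nearly all actives have a fitted effect of over 55% in size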
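Toxicity toward the 2HG-producing NT line was scored as %Activity, normalised to DMSO and no-cell wells, from CellTiter-Glo luminescence after 48 hours' treatment.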
KB-3-1 tox = kills parental KB-3-1 adenocarcinoma cells; KB-3-1 viability, CellTiter-Glo ATP luminescence, 72 h; Potency, µM (titrated, usually from 46.1 µM), hits mostly cytotoxic; hit rate 1.4% among 400,000; further: on the % scale 0 is the no-effect control and ±100 the full control effect; nearly all actives have a fitted effect of over 60% in size
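KB-3-1 cells, DMEM (no phenol red) + 10% FBS; compound by pin transfer, 72 h, 37 °C. Readout: CellTiter-Glo luminescence after 10 min. Data normalized, curve-fitted.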
KB-V1 cytotox = KB-V1 MDR subline cytotoxicity; KB-V1 MDR cells viability, CellTiter-Glo, 72 h; Potency, µM (top dose mostly 46.1 µM), usual class: cytotoxic; hit rate 3.4% among 400,000; AID 1347076; further: on the % scale 0 is the no-effect control and ±100 the full control effect; nearly all actives have a fitted effect of over 60% in size
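KB-V1, DMEM (no phenol red) + 10% FBS; cpd pin-transferred, titration series; 72 h, 37 degrees C; CellTiter-Glo, luminescence. Data normalized, curve-fit.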
SW480 rereplic = DNA re-replication induction in SW480 cells; SW480 DNA re-replication, Hoechst DNA content imaging, 48 h; Potency, µM (titrated, usually from 46.1 µM), inactives show top-dose re-replication activation, usual class: activators; hit rate 1.8% among 340,000; AID 624297; further: % of control where 0% means no effect; nearly all actives have a fitted effect of over 55% in size
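Treated cells incubate 48 hr (37 C, 5% CO2), are stained 40 min with Hoechst, and nuclear fluorescence is enumerated; a rise in nuclei with high DNA signal marks re-replication.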
MCF10A rereplic = induces DNA re-replication in MCF 10a normal breast cells | hit rate 2.9% among 350,000 | MCF 10A DNA re-replication, Hoechst nuclear intensity, 48 h | Potency, µM (titrated, usually from 46.1 µM), for inactives: at the highest dose activity, positive = re-replication, most hits filed as activators; further: % of control where 0% means no effect; nearly all actives have a fitted effect of over 50% in size
HT1080 IDH1KD tx = toxicity to HT-1080 IDH1 knockdown cells (counter line); Potency, µM (highest dose often 46.1 µM), without a hit: top-dose activity, negative = toxicity, hits mostly cytotoxic; hit rate 2% among 360,000; HT-1080 IDH1 knockdown viability, ATP luminescence, 48 h;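 further: 0% = DMSO wells and -100% = cell-free medium wells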
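% activity derives from luminescence (CellTiter-Glo), normalised to DMSO and no-cell wells. HT-1080-IDH1KD cells, 750/well, had 48 h compound exposure at 37 °C.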
* marks the source's active call; other numbers are inactive results; i = inactive; ? = inconclusive; nt = not tested or not shown; [ ] = another dose, or the depositor's remark. The call rests on the fitted dose curve; in most records, active means well fitted curve in the direction sought with a large enough effect; inconclusive means small, poorly fitted or top-dose-only effect, or another doubt; inactive means no such curve, though single readings can be large; an effect the other way counts as inactive or inconclusive. Potency means the concentration at half of the fitted maximal effect.

SMILES	HT1080-NT tox	KB-3-1 tox	KB-V1 cytotox	SW480 rereplic	MCF10A rereplic	HT1080 IDH1KD tx
COc1ccc(CN2[C@@H](CC(=O)O)c3ccc(/C=C/C(=O)O)cc3S2(=O)=O)cc1	nt	i	i	nt	nt	nt
CCOC(=O)c1c(NC(=O)C(C)Sc2cn(CCNC(=O)c3ccc(OC)cc3)c3ccccc23)sc2c1CCC2 (stereo not given)	nt	i	i	nt	nt	nt
Cc1cc(C(=O)N(C)Cc2ccc(Br)cc2)no1	3%	i	i	2%	-5%	0%
CC(=O)c1cccc(N(CC(=O)Nc2ccc(S(=O)(=O)N3CCOCC3)cc2)S(C)(=O)=O)c1	-8%	i	i	-14%	-2%	-11%
Cc1ccc(CNC(=O)Cn2cc(S(=O)(=O)Cc3ccccc3F)c3ccccc32)cc1	nt	i	i	nt	nt	nt
COC(=O)c1sc(NC(=O)c2ccco2)nc1C	5%	i	i	-6%[9.22 µM]	-5%	-5%
Cc1ccc(-n2nnnc2SCC(=O)NCCC2=CCCCC2)c(C)c1	2%	i	21µM*	2%	11%	-1%
O=c1c(Cl)c(NCc2ccccc2Cl)cnn1C12CC3CC(CC(C3)C1)C2	9%	?	18µM*	?	?	19%
O=C(NCCN1CCOCC1)c1ccc2c(c1)N(Cc1c(F)cccc1Cl)C(=O)c1ccccc1S2	-18%	i	i	5.8µM*	?	-2%
O=C(O)/C=C/c1cn(-c2ccccc2)nc1-c1ccc(-c2ccc([N+](=O)[O-])cc2)o1	11%	i	i	?	3.3µM*	18%
Cc1ccc(Nc2nc(N)nc(CC#N)n2)cc1	13µM*	i	i	2%	?	7.1µM*
Cc1ccc(C)c(NCCCCC(=O)O)c1	16%	i	i	nt	nt	9%
Cn1c(=O)n(CCc2ccccc2)c(=O)c2c1nc1n2CCCN1Cc1ccccc1	1%	i	21µM*	-5%	?	-4%[9.24 µM]
Cc1c(Cl)cccc1NC(=O)CSc1nc(=O)n(Cc2cccnc2)c2c1CCC2	nt	i	i	nt	nt	nt
O=C1C=C(O)CC(c2ccc(Cl)c(Cl)c2)C1 (stereo not given)	-3%	i	i	-1%[9.22 µM]	5µM*	4%
COC(=O)CNc1nc(-c2cccnc2)nc2ccccc12	-8%	i	i	4%	17%	-5%
CCOc1cccc(-c2cc(-c3n[nH]c(=S)n3CC)c3ccccc3n2)c1	-6%	i	9.2µM*	15%	26%	-3%
CSc1nc2ccc(S(=O)(=O)N3CCCCC3)cc2s1	5%	?	?	-7%	-1%	2%
O=C(COc1ccccc1Cl)NCCCNC(=O)c1cccnc1	26µM*	i	i	8%	3%	?
CCCCCc1ccc(-c2ccc(OC)cc2)nc1	18%	i	i	1%	10%	11%
CC(C)c1nnc(-c2ccc(Cl)cc2)c(N(C)C)n1	4%	i	21µM*	-2%	2%	-1%
CCOc1ccc(CNC(=O)c2cc3c(=O)n(C)c4ccccc4c3s2)cc1	nt	i	i	nt	nt	nt
CCCNC(=O)C(Cc1ccccc1)NC(=O)c1ccccn1 (stereo not given)	3%	?	i	-5%	3%	17%
CCOC(=O)c1cc2c(ccc3nc(C)c(C)c32)[nH]c1C	-9%	i	i	8.2µM*	15µM*	-7%
O=C1Nc2ccccc2/C1=C/C(=O)c1cccs1	?	i	i	?	21µM*	?
SMILES	HT1080-NT tox	KB-3-1 tox	KB-V1 cytotox	SW480 rereplic	MCF10A rereplic	HT1080 IDH1KD tx
CCCN(CC(=O)Nc1ccccc1OC)C(=O)C1CCCC1	-3%	i	?	-5%	0%	-1%
CC1CC(=O)N(CC(=O)Nc2ccc3c(c2)OCO3)c2ccccc2S1 (stereo not given)	-2%	?	16µM*	1%	3%	-22%
CCN1CCN(C(=S)Nc2ccc3nc(N4CCN(CC)CC4)cc(C)c3c2)CC1	-22%	?	i	?	?	?
CCOC(=O)Cc1csc(Nc2ccc(Cl)cc2)n1	-4%	i	i	6%	-2%	6%
CCc1ccc2oc(-c3ccc(OC)cc3)cc(=Nc3cccc(C(=O)O)c3)c2c1	-4%	i	i	25%	23µM*	-20%
Nc1ccc2nc(-c3ccccc3)c(-c3ccccc3)nc2c1	-4%	i	i	23µM*	21µM*	-2%
CCn1c2ccccc2c2cc(NC(=O)CN(C)CC(=O)Nc3ccc(N4CCOCC4)cc3)ccc21	-8%	?	?	4%	-7%	26µM*
COCCN1C=C(C(=O)OC)C(c2ccccc2C(F)(F)F)C(C(=O)OC)=C1	13%	i	i	18µM*	16µM*	18%
CCN(CC)CCOc1ccc(Cc2ccccc2)cc1	nt	nt	nt	-1%	24µM*	nt
COc1ccc(NC(=O)CC2C(=O)N(c3cccc(OC)c3)C(=O)N2C2CCCCC2)cc1 (stereo not given)	8%	i	16µM*	-3%	3%	5%
Cc1ccc2nc(-c3ccco3)c(Nc3ccccc3)n2c1	-9%	i	10µM*	?	11%	-7%
CCCS(=O)(=O)NC(=O)C1(C)CCN(C(=O)CSc2ccccc2)C1 (stereo not given)	13%	i	i	nt	nt	15%
CC(C)CC(N)c1csc(NC(=O)NCCc2ccccc2)n1 (stereo not given)	?	i	i	nt	nt	?
O=c1n(CC2CO2)c(=O)n(CC2CO2)c(=O)n1CC1CO1 (stereo not given)	0%	?	i	9.2µM*	1.8µM*	-21%
Cc1cccc(N2CCN(C(=O)c3c(-c4ccccc4)noc3C)CC2)c1C	1.2µM*	?	3.7µM*	?	3.7µM*	1.3µM*
CC1(C(=O)NS(=O)(=O)c2cccc(OC(F)F)c2)CCN1C(=O)C/C=C/c1ccccc1 (stereo not given)	-2%	i	i	nt	nt	-3%
COc1ccccc1N1CCN(c2ccc([N+](=O)[O-])cc2Cl)CC1	?	16µM*	5.8µM*	18µM*	7.3µM*	?
Cc1nn(Cc2ccccc2)c(C)c1NC(=O)Cn1nc([N+](=O)[O-])c(Cl)c1C	0%	i	i	-3%	1%	?
CCCCNC(=O)c1ccc(-c2nc(CN3CCc4ccccc43)c(C)o2)cc1	nt	?	5.2µM*	nt	nt	nt
CCOC(=O)C1CCN(C(c2ccccn2)c2c(C)[nH]c3ccccc23)CC1 (stereo not given)	?	18µM*	i	?	21µM*	?
